Screening results as filed in PubChem BioAssay.
TDP1 block = qHTS Assay for Inhibitors of Tyrosyl-DNA Phosphodiesterase (TDP1); Tyrosyl-DNA phosphodiesterase 1 (Homo sapiens), Q9NUW8; recombinant TDP1, AlphaScreen DNA substrate cleavage; Potency, µM (highest dose often 130 µM), without a hit: top-dose activity change, negative = inhibition, actives largely listed as inhibitors; 350,000 tested, 0.28% active; AID 485290, 2010; further: potency means the concentration at half of the fitted maximal effect; on the % scale 0 is the no-effect control and ±100 the full control effect; nearly all actives have a fitted effect of over 40% in size
Target sequence (Q9NUW8 whole entry, looked up): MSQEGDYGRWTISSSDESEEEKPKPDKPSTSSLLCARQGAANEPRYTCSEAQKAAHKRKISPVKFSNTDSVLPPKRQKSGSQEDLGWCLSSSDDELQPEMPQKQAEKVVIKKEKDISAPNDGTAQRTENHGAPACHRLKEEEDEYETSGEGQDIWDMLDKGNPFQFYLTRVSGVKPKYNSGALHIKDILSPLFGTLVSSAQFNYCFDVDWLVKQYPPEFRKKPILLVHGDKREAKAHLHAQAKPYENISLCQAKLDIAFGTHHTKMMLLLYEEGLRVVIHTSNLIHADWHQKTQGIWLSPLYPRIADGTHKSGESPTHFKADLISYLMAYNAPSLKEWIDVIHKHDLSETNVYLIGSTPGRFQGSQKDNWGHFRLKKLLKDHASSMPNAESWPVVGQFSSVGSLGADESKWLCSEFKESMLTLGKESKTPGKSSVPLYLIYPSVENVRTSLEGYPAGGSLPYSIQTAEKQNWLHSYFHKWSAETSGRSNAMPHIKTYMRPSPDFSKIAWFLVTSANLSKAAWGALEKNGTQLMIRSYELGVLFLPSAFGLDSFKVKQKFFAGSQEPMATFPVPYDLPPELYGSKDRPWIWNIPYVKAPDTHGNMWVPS
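Enzyme-compound mixtures sat 15 min at room temperature, followed by a 5 min reaction with 15 nM final substrate and 10 min with AlphaScreen beads. Recombinant human Tdp1 was used at 1 nM final.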
DT40 TDP1 no CPT = qHTS for Inhibitors of human tyrosyl-DNA phosphodiesterase 1 (TDP1): qHTS in cells in absence of CPT. 420,000 tested, 15% active. DT40 Tdp1-/- hTDP1 cells, no CPT, ATP luminescence, 48 h. Potency, µM (titrated, usually from 46.2 µM), inactives show top-dose activity change, negative = growth inhibition, actives largely listed as inhibitors; further: potency means the concentration at half of the fitted maximal effect; on the % scale 0 is the no-effect control and ±100 the full control effect; nearly all actives have a fitted effect of over 55% in size
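A cellular qHTS used chicken DT40 cells lacking endogenous Tdp1 but carrying stably transfected human TDP1. Compounds were applied without camptothecin, and cell growth kinetics were judged by ATP-dependent luminescence after ≥48 hr.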
IL1B secr inh = qHTS for Inhibitors of Inflammasome Signaling: IL-1-beta AlphaLISA Primary Screen; THP-1 LPS/ATP IL-1B secretion, AlphaLISA, 16 h; active compounds read low; activity change, % at 57.5 µM; 360,000 tested, 4.7% active; in the data active means activity change below about -50%; inconclusive means mostly about -30% to -49%; further: on the % scale 0 is the no-effect control and ±100 the full control effect
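Secreted IL-1B measured by AlphaLISA bead assay after 16 h compound exposure of THP-1 cells; compounds (final up to 57.5 uM) added 1 h before LPS (250 ng/mL) and ATP (1.25 mM) stimulation; lower signal means less secretion.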
TDP1 cell CPT = qHTS for Inhibitors of human tyrosyl-DNA phosphodiesterase 1 (TDP1): qHTS in cells in presence of CPT. chicken DT40 Tdp1-/-;hTDP1 cells + 20 nM CPT, ATP luminescence, 48 h. Potency, µM (series often up to 46.2 µM), inactives show at the highest dose activity change, negative = growth inhibition, usual class: inhibitors. 420,000 tested, 12% active; further: potency means the concentration at half of the fitted maximal effect; on the % scale 0 is the no-effect control and ±100 the full control effect; nearly all actives have a fitted effect of over 55% in size
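Chicken DT40 Tdp1-/- cells stably complemented with human TDP1 were seeded at 400 cells/well in medium containing 20 nM camptothecin, exposed to pin-transferred compounds, and grown at 37 °C for at least 48 hr. Viability was read as ATP luminescence.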
TGFb SMAD3 inh = qHTS for Inhibitors of TGF-b; HepG2 CAGA-GFP TGF-b/SMAD3 reporter, GFP fluorescence, 18 h; TGF-beta stimulated, 500 pg/mL final; Potency, µM (series often up to 46.1 µM), for the others: at the top dose activity, negative = inhibition, usual class: inhibitors; 410,000 tested, 1.2% active; further: potency means the concentration at half of the fitted maximal effect; on the % scale 0 is the no-effect control and ±100 the full control effect; nearly all actives have a fitted effect of over 65% in size
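Smad-responsive CAGA-GFP expression was quantified in HEPG2 cells exposed to compounds and 500 pg/mL final TGF-beta for 18 h at 37 degrees C; unstimulated wells defined full inhibition.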
HepG2 tox-1 = qHTS for Inhibitors of TGF-b: Cytotox Counterscreen; HepG2 CAGA-GFP viability, ATP luminescence, 18 h; Potency, µM (titrated, usually from 46.1 µM), without a hit: at the top dose activity change, negative = cytotoxicity, hits mostly cytotoxic; 410,000 tested, 0.76% active; AID 588856, 2011; further: potency means the concentration at half of the fitted maximal effect
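HepG2 CAGA-GFP cells (1000/well, DMEM with 1% FBS) received compound, then TGF-beta at 500 pg/mL final, and were incubated 18 hours at 37 degrees C. Viability was read by CellTiter-Glo luminescence. Media-only wells were set as complete cell-killing and DMSO as no toxicity.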
TGFb confirm = qHTS for Inhibitors of TGF-b: Confirmation of Cherry Picks; Potency, µM (series often up to 46.1 µM), for inactives: at the highest dose activity, negative = inhibition, actives largely listed as inhibitors; HepG2 CAGA-GFP TGF-b reporter, GFP fluorescence, 18 h; cells stimulated with TGF-beta, 500 pg/mL; shares compounds with TGFb SMAD3 inh; AID 720534, 2013; 1,600 tested, 63% active; further: potency means the concentration at half of the fitted maximal effect; on the % scale 0 is the no-effect control and ±100 the full control effect; nearly all actives have a fitted effect of over 65% in size
HepG2 tox-2 = qHTS for Inhibitors of TGF-b: Cytotox Counterscreen for Cherry Picks; 1,600 tested, 27% active; shares compounds with TGFb SMAD3 inh; HepG2 CAGA-GFP viability, ATP luminescence, 18 h; cells stimulated with TGF-beta, 500 pg/mL; AID 720535, 2013; Potency, µM (highest dose often 46.1 µM), inactives show top-dose activity, negative = cytotoxicity, actives largely listed as inhibitors; further: potency means the concentration at half of the fitted maximal effect; on the % scale 0 is the no-effect control and ±100 the full control effect; nearly all actives have a fitted effect of over 70% in size
TGFb CCL64 inh = qHTS for Inhibitors of TGF-b: CCL64 Cells Orthogonal Assay for Cherry Picks; shares compounds with TGFb SMAD3 inh; CCL64 CAGA-GFP reporter, TGF-b stimulated, GFP fluorescence, 18 h; Potency, µM (doses to about 46.1 µM), without a hit: top-dose activity, negative = inhibition, hits mostly inhibitors; 1,600 tested, 41% active; AID 720536, 2013; further: potency means the concentration at half of the fitted maximal effect; nearly all actives have a fitted effect of over 65% in size
TGFb COP inh = qHTS for Inhibitors of TGF-b: Hit Validation in HepG2 Cells using COP promoter; shares compounds with TGFb SMAD3 inh; HepG2 COP-GFP TGF-b reporter, GFP fluorescence, 18 h; cells stimulated by added recombinant TGF-beta; Potency, µM (series often up to 46.1 µM), without a hit: at the highest dose activity, negative = inhibition, usual class: inhibitors; 1,600 tested, 3% active; AID 720537, 2013; further: potency means the concentration at half of the fitted maximal effect; nearly all actives have a fitted effect of over 70% in size
* hit, by the source's call; [ ] = remark or other dose. Only some compounds are listed: those with a hit (about 19% of all), similar ones and a draw of the others. Unless noted, the call rests on the fitted dose curve; in most records, active means well fitted curve in the direction sought with a large enough effect; inconclusive means small, poorly fitted or top-dose-only effect, or another doubt; inactive means no such curve, though single readings can be large; an effect the other way counts as inactive or inconclusive.

Screening CCCCCCCCCCCC(=O)OC[C@@H](O)C1OC[C@H](O)[C@H]1O (some centres undefined) returned DT40 TDP1 no CPT -15% and TDP1 cell CPT 7%.
Screening Fc1ccc(-c2nc3ccc(Cl)cn3c2Cc2ccccc2)cc1 returned DT40 TDP1 no CPT inconclusive, IL1B secr inh 19, TDP1 cell CPT inconclusive, TGFb SMAD3 inh inconclusive and HepG2 tox-1 -27%.
For COc1ccccc1/C=C/C(=O)N1CCc2cc(OC)c(OC)cc2C1C (centres undefined) the results were TDP1 block 10%, DT40 TDP1 no CPT inconclusive, IL1B secr inh -70*, TDP1 cell CPT inconclusive, TGFb SMAD3 inh 14µM*, HepG2 tox-1 -19%, TGFb confirm 12µM*, HepG2 tox-2 inconclusive, TGFb CCL64 inh -24% and TGFb COP inh 45%.
`CC(=O)NCCC(=O)Nc1cc(S(=O)(=O)Nc2ccc(Cl)cc2)ccc1N1CCCC1` gave DT40 TDP1 no CPT inconclusive, IL1B secr inh -2, TDP1 cell CPT inconclusive, TGFb SMAD3 inh -20% and HepG2 tox-1 -2%.
For Cc1ccc(OCC(=O)N/N=C\c2cn(Cc3ccccc3)c3ccccc23)cc1C the results were TDP1 block 3%, DT40 TDP1 no CPT inconclusive, IL1B secr inh 27, TDP1 cell CPT inconclusive, TGFb SMAD3 inh 11µM*, HepG2 tox-1 -7%, TGFb confirm 5.2µM*, HepG2 tox-2 5.2µM*, TGFb CCL64 inh 4% and TGFb COP inh -22%.
For CCOC(=O)CNC(=O)CSc1nnc(Cn2c(=O)sc3ccccc32)n1-c1ccccc1C the results were TDP1 block 7%, DT40 TDP1 no CPT inconclusive, IL1B secr inh -94*, TDP1 cell CPT inconclusive, TGFb SMAD3 inh inconclusive, HepG2 tox-1 -29%, TGFb confirm inconclusive, HepG2 tox-2 -5%, TGFb CCL64 inh 4% and TGFb COP inh 1%.
Screening CC(C)c1c(C(=O)N2CCN(CCO)CC2)cnn1-c1nccc(-c2cccs2)n1 returned DT40 TDP1 no CPT -14% and TDP1 cell CPT 26%[9.04 µM].
Screening Cc1sc2nc(C(C)C)nc(SCC(=O)N3c4ccccc4CC3C)c2c1C (centres undefined) returned TDP1 block 5%, DT40 TDP1 no CPT inconclusive, IL1B secr inh 25, TDP1 cell CPT inconclusive, TGFb SMAD3 inh 0% and HepG2 tox-1 -2%.
`Nc1c(-c2ccccc2)cnc2c(-c3ccccc3)cnn12` gave TDP1 block 3%, DT40 TDP1 no CPT inconclusive, IL1B secr inh -10, TDP1 cell CPT -12%, TGFb SMAD3 inh -10% and HepG2 tox-1 -31%.
`COc1cc(CN2CCC(C(=O)NC(c3ccc(F)cc3)c3ccc4ccccc4n3)CC2)cc(OC)c1` (centres undefined) gave DT40 TDP1 no CPT 2.9µM*, IL1B secr inh -15, TDP1 cell CPT 3.7µM*, TGFb SMAD3 inh 3.5µM*, HepG2 tox-1 5.6µM*, TGFb confirm inconclusive, HepG2 tox-2 15µM*, TGFb CCL64 inh 8.2µM* and TGFb COP inh inconclusive.
For O=C(NC1CCCC(C(F)(F)F)C1)c1ccc([N+](=O)[O-])o1 (centres undefined) the results were TDP1 block 1%, DT40 TDP1 no CPT 18µM*, IL1B secr inh -98*, TDP1 cell CPT inconclusive, TGFb SMAD3 inh 10µM*, HepG2 tox-1 16µM*, TGFb confirm 7.3µM*, HepG2 tox-2 23µM*, TGFb CCL64 inh inconclusive and TGFb COP inh inconclusive.
For Cc1ccc(N2CC(C(=O)Nc3ccc(Br)cc3)CC2=O)cc1 (centres undefined) the results were TDP1 block 5%, DT40 TDP1 no CPT -28%, TDP1 cell CPT -30%, TGFb SMAD3 inh inconclusive and HepG2 tox-1 -7%.
Screening CC(=O)Oc1ccc(-c2ccc(C(=O)Nc3cccc(S(=O)(=O)N4CCOCC4)c3)cc2)cc1 returned TDP1 block 0%, DT40 TDP1 no CPT 16µM*, IL1B secr inh -119*, TDP1 cell CPT 23µM*, TGFb SMAD3 inh 11µM*, HepG2 tox-1 -14%, TGFb confirm 21µM*, HepG2 tox-2 inconclusive, TGFb CCL64 inh inconclusive and TGFb COP inh 17%.
For O=C(CSc1nc(C2CC2)nc2ccccc12)NCc1ccc2c(c1)OCO2 the results were TDP1 block 2%.
`CN(c1ccc(F)cc1)S(=O)(=O)c1ccc(Cl)c(C(=O)Nc2ccc3c(c2)CCC3)c1` gave TDP1 block -4%, DT40 TDP1 no CPT 3.7µM*, IL1B secr inh -17, TDP1 cell CPT 5.2µM*, TGFb SMAD3 inh 11µM*, HepG2 tox-1 1%, TGFb confirm inconclusive, HepG2 tox-2 -12%, TGFb CCL64 inh -20% and TGFb COP inh -7%.
